Our source for the inhibition values is ChEMBL document CHEMBL1961873, “Compounds: GSK PKIS; Assays: Nanosyn kinase panel” (2012).

By inhibition is commonly meant the drop in the measured response relative to a control, in per cent.

Values joined by “and” are separate entries in the source; they are usually repeats but may differ in a detail not shown here. Equal values may be shown once.
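Also: values are mean percent inhibition.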

The target in this experiment is Homeodomain-interacting protein kinase 1 (Homo sapiens) (UniProt Q86Z02). To be noted: at 1 µM.
Chain of Homeodomain-interacting protein kinase 1 (Homo sapiens) (Q86Z02 whole entry, looked up): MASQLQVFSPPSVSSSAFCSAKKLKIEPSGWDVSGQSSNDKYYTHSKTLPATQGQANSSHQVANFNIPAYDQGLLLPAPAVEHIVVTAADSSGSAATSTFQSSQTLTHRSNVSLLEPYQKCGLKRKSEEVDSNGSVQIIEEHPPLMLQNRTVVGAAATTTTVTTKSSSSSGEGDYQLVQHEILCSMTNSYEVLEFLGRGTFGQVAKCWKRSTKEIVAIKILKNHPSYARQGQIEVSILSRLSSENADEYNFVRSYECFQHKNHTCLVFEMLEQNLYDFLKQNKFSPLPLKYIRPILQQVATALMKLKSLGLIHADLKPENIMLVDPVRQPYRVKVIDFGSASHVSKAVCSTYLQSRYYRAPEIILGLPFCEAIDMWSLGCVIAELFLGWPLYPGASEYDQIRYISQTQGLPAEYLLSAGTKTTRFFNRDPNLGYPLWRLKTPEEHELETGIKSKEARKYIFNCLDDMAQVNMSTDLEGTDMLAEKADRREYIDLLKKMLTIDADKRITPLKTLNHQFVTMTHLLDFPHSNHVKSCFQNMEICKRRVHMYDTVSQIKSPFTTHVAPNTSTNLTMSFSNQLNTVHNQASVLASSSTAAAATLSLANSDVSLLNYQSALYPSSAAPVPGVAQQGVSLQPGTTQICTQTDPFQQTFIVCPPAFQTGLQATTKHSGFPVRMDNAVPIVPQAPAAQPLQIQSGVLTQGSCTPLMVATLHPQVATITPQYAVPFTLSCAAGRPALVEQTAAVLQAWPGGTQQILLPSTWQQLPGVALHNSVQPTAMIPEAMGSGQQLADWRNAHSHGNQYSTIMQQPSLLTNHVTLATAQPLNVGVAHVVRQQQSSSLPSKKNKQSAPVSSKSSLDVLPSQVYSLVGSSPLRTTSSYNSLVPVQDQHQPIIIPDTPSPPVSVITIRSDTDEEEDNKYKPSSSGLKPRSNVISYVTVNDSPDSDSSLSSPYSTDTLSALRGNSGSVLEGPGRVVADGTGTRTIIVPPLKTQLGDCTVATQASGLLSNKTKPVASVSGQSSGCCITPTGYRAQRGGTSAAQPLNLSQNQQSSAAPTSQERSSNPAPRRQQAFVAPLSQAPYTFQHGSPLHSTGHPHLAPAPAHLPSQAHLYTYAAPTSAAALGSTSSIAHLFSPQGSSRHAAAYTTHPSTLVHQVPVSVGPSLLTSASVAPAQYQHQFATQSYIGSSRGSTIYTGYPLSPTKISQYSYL
Turning to `CNC(=O)c1ncccc1Nc1nc(Nc2cc3c(cc2OC)CCCN3C(=O)CN(C)C)nc2[nH]ccc12`, the inhibition was determined as 22.2%. As to `Cc1ccc(-c2cc3c(NC(=O)C4CC4)ncnc3o2)cc1`, the inhibition stood at 9.22%. The figure for `CNC(=O)c1sc(-n2cnc3cc(OC)c(OC)cc32)cc1OCc1ccccc1C(F)(F)F` is -1.76%.

As to `O=C(O[C@H]1CN[C@H](C#Cc2cc3ncnc(Nc4ccc5c(ccn5Cc5cc(F)ccc5F)c4)c3s2)C1)N1CCOCC1`, the inhibition was -1.46%. Consider `CN1CCN(Cc2ccc(-c3cc4ncnc(Nc5ccc(OCc6cccc(F)c6)c(Cl)c5)c4s3)o2)CC1`, for which the inhibition was 0.3% and 2.78%.

On to `CCn1c(-c2nonc2N)nc2cncc(C(=O)NCCNC)c21`, for which the inhibition amounted to 10.2%. Consider `CCS(=O)(=O)c1ccc(OC)c(Nc2ncc(-c3cccc(F)c3)o2)c1`, for which the inhibition worked out at 23.8%.

Regarding `COC(=O)Nc1nc2cc(Oc3ccc(NC(=O)Nc4ccccc4)cc3)ccc2[nH]1`, the inhibition turned out to be 2.14%.

Regarding `COc1c(C(N)=O)cc(-c2ccc(Cl)cc2)cc1-c1ccc(S(N)(=O)=O)cc1`, the inhibition is -0.59%. On to `CC1(C)CC(n2cnc(-c3ccc(F)cc3)c2-c2ccnc(N)n2)CC(C)(C)N1`, for which the inhibition is -0.7%.

Take `CCCNc1cccc(-n2ncc3c(N/N=C/c4ccncc4)ncnc32)c1`: the inhibition came to 13.5%. As for `CN(c1ccc(NC(=O)NCCN2CCOCC2)cc1)c1ccnc(Nc2ccc(CS(C)(=O)=O)cc2)n1`, the inhibition was determined as 5.06%. Regarding `CCOc1ccc2c(-c3ccnc(Nc4cc(OC)cc(C(F)(F)F)c4)n3)cnn2n1`, the inhibition is 61.9%. For `COc1cccc(-n2ncc3c(N/N=C/c4ccc(C(=O)NCCN(C)C)cc4)ncnc32)c1`, the inhibition came out at 78.8%.

`COc1ccc(-c2nn3ncccc3c2-c2ccnc(Nc3ccc(F)c(F)c3)n2)cc1`: the inhibition worked out at 4.38%.

Consider `Cc1c2ccc(N(C)c3ccnc(Nc4cccc(S(N)(=O)=O)c4)n3)cc2nn1C`, for which the inhibition is -0.84%. In the case of `N#Cc1cccc(Nc2ncc(-c3ccccc3)o2)c1`, the inhibition was found to be 20.2%. Regarding `CC1=C(C(=O)Nc2ccc3[nH]ncc3c2)C(c2ccc(F)cc2)N=C(c2ccc(C(F)(F)F)nc2)N1` (stereo unspecified), the inhibition was determined as 2.28%.

As for `NS(=O)(=O)c1ccc(N/N=C2\C(=O)Nc3cccc(CCc4ccncc4)c32)cc1`, the inhibition came out at 2.62%. Regarding `O=C(O[C@H]1CN[C@H](C#Cc2cc3ncnc(Nc4ccc5c(cnn5Cc5ccccc5)c4)c3s2)C1)N1CCOCC1`, the inhibition is -1.24%.

As for `CS(=O)(=O)Nc1ccc(-c2cc(-c3ccccc3)cc(C(N)=O)c2N)cc1`, the inhibition is 2.26%. For `FC(F)(F)CNc1nccc(-c2cnn3ncccc23)n1`, the inhibition came to 10.2%.

As for `CS(=O)(=O)CCNCc1ccc(-c2ccc3ncnc(Nc4ccc(OCc5ccccc5)cc4)c3c2)o1`, the inhibition was 3.06%.

Turning to `CN(C)CCNC(=O)Nc1ccc(N(C)c2ccnc(Nc3ccc(CS(C)(=O)=O)cc3)n2)cc1`, the inhibition came to 4.6%. As for `NC(=O)c1ccc2c(-c3ccnc(NCCCO)n3)c(-c3ccc(F)cc3)nn2c1`, the inhibition worked out at 4.85%.

`c1ccc(-c2n[nH]cc2-c2ccnc(-c3ccc(OCCn4ccnc4)cc3)c2)nc1`: the inhibition was -1.32%.

For `c1cnn2ncc(-c3ccnc(NCCCN4CCOCC4)n3)c2c1`, the inhibition stood at 6.02%. The result for `CN1CCC(n2cnc(-c3ccc(F)cc3)c2-c2ccnc(NCCO)n2)CC1` reads 7.67%; that for `COc1cc(N2CCN(C(C)C)CC2)ccc1Nc1nc(Nc2cccc3ncccc23)c2cc[nH]c2n1`, 3.6%; that for `COc1ccc(Nc2ncc(-c3ccccc3)o2)cc1OC`, 28.6%. Regarding `CC1=C(C(=O)Nc2ccc3[nH]nc(C)c3c2)C(c2ccc(C(F)(F)F)cc2)CC(=O)N1` (stereo unspecified), the inhibition came out at 7.43%.
